Measurements published in PubChem BioAssay (Tox21).
Results filed as inconclusive are left out. A number with no mark means an inactive call. Calls follow the shape of the dose curve; as a rule, active = well fitted activation curve with a large enough effect in the repeat runs; inconclusive = weak or mixed curves; inactive = flat fitted curve, though single readings scatter.

assay: A CellTox Green Cytotoxicity Assay to monitor cytotoxicity in HepG2 cells - 32 hour (AID 1224883); details: CellTox Green fluorescence; series mostly up to 76.8 µM; cytotoxicity increase: at the top concentration; also: nearly all actives have a fitted effect of over 50% in size
From the text: National Center for Advancing Translational Sciences [NCATS]
NIH Chemical Genomics Center [NCGC]
U.S. Environmental Protection Agency [EPA]
National Institutes of Environmental Health Sciences [NIEHS]
National Toxicology Program [NTP]
Cell-based models are critical for drug discovery. Determining the natural cytotoxic effects resulting from test compounds is an essential research activity. A CellTox Green Cytotoxicity Assay to monitor cytotoxicity in real time of continues cell culture during 40 hours of the compound treatment was used to screen Tox21 10K library compounds in HepG2 cells. CellTox Green Cytotoxicity Assay is a nonlytic, homogeneous, biofluorescent method to measure cytotoxicity in cell culture after experimental manipulation. The assay system uses a proprietary asymmetric cyanine dye that is excluded from viable cells but preferentially stains the dead cell's DNA. […] Viable cells produce no appreciable increases in fluorescence. Therefore, the fluorescence signal produced by the binding interaction with dead cell DNA is proportional to cytotoxicity.
The mixture of HepG2 cell suspension and reagents were dispensed at 600cells/6 ul/well in 1536-well tissue culture treated black solid bottom plates using a Multidrop dispenser. After the assay plates were incubated at a 37 C/5% CO2 incubator for 5 hours, 23 nL of compounds dissolved in DMSO, positive and negative controls was transferred to the assay plate by a pintool work station. The plates were incubated at 37 C for 40 hours. The fluorescence intensity were measured at 0h, 8h, 16h, 24h, 32h and 40h time points using ViewLux plate reader during compound treatment.
% is scaled to controls: 0 for no effect and ±100 for the full control effect.

SMILES	cytotoxicity increase
C=CCCC(=O)O	7.68%
CC(=O)OCC(=O)[C@@]1(O)[C@H](C)C[C@H]2[C@@H]3CCC4=CC(=O)C=C[C@]4(C)[C@@]3(F)[C@@H](O)C[C@@]21C	-3.72% [at 35.3 µM]
CCCCCCC#CC(=O)OC	15.1%
COc1ccc2cc1Oc1cc3c(cc1OC)CC[N+](C)(C)[C@H]3Cc1ccc(cc1)Oc1c(OC)c(OC)cc3c1[C@@H](C2)[N+](C)(C)CC3	1.16% [at 35.3 µM]
CO[C@@]1(NC(=O)CSC[C@@H](N)C(=O)O)C(=O)N2C(C(=O)O)=C(CSc3nnnn3C)CS[C@@H]21	-3.89% [at 35.3 µM]
Nc1ccncc1N	-10.7% [at 35.3 µM]
O=C(O)CNC(=O)c1ccc(CO)o1	-1.02%
c1ccc2sc(SN3CCOCC3)nc2c1	0.469% [at 35.3 µM]
CC[N+](CC)(CC)CCOc1cccc(OCC[N+](CC)(CC)CC)c1OCC[N+](CC)(CC)CC	-10.6% [at 35.3 µM]
O=S(=O)(O)c1cccc2ccccc12	-0.428%
CC1=NS(=O)(=O)c2cc(Cl)ccc2N1	-4.37% [at 35.3 µM]
CCCCCCCCCCCCSC	-1.76%
CC(C)(C)OC(=O)c1cccc(N)c1	0.438%
CC(C)C[C@@H](N)C(=O)O	-8.17% [at 15.8 µM]
CC[N+](CC)(CC(=O)Nc1c(C)cccc1C)Cc1ccccc1 (tested in a mixture with another compound)	0.54% [at 35.3 µM]
CN1CC(=O)N/C1=N/C(=O)Nc1cccc(Cl)c1	-1.71% [at 35.3 µM]
CO[Si](C)(OC)c1ccccc1	-0.0526%
O=CN(CCO)CCO	5.53%
CC(COc1ccccc1)NN (stereo not given)	-9.93% [at 35.3 µM]
CC(C)(C)C(=O)c1ccccc1	-5.85%

SMILES	cytotoxicity increase
Cc1cc(C)c(N=Nc2c(O)c(S(=O)(=O)O)cc3cc(S(=O)(=O)O)ccc23)cc1C	-2.71% [at 6.97 µM]
CCOc1c(N2CCOCC2)cnn(C)c1=O	-8.37% [at 35.3 µM]
Cc1ccc(C(=O)c2ccccc2)cc1	25.5%
CCCCCCCC1CCCC1=O (stereo not given)	-11.8%
CO/N=C(\C(=O)N[C@@H]1C(=O)N2C(C(=O)O)=C(CSc3nc(=O)c(O)nn3C)CS[C@H]12)c1csc(N)n1	0.364% [at 35.3 µM]
Nc1ccn([C@@H]2O[C@H](CO)[C@@H](O)[C@@H]2O)c(=O)n1	-12.5%
COC(=O)Nc1ccc(Cl)c(Cl)c1	-11.4%
O=C(CO)[C@@H](O)[C@H](O)[C@H](O)CO	-7.04%
CCCCCC(=O)OCCc1ccccc1	-0.918%
C=CC(C)(CCC=C(C)C)OC(=O)CC (stereo not given)	11.5%
CC1(C)OC[C@@H](COC(=O)CCc2ccc(OC[C@@H](O)CNCCNC(=O)N3CCOCC3)cc2)O1	-5.8% [at 35.3 µM]
CN1CCN(c2cc3c(nn2)Oc2ccccc2N3C)CC1	-2% [at 15.8 µM]
O=C(c1ccccc1O)c1ccccc1O	7.65%
Cc1nc2ccc(CN(C)c3ccc(C(=O)N[C@@H](CCC(=O)O)C(=O)O)s3)cc2c(=O)[nH]1	7.24% [at 35.3 µM]
CCCc1ncc(C[n+]2ccccc2C)c(N)n1	-5.6% [at 35.3 µM]
CCCc1nn(C)c2c(=O)[nH]c(-c3cc(S(=O)(=O)N4CCN(C)CC4)ccc3OCC)nc12	-2.46% [at 35.3 µM]
CCN1CCOCC1	2.32%
CCNS(=O)(=O)c1ccc(C)cc1	1.07%
CC(C)CCCO	-10.4%
O=S(=O)(O)c1cccc2c(S(=O)(=O)O)cccc12	2.26%
